Results as given in PubChem BioAssay (EPA / NIEHS).
Activity calls are given as the source filed them. The calls were made as follows: active = hit-call score of the fitted dose curve at least 0.9, where 1 is the maximum; inactive = score below 0.9.

Test: APR_HepG2_p53Act_72hr: Apredica 72-hour HepG2 Assay for p53 Activation (AID 2282923);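 also: average cellular p53 protein immunofluorescence intensity in HepG2 cells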
Settings: high-content imaging, actives raise or lower the signal
Outline: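 Imaging-based endpoint: after 72 hr compound exposure (up to 200 uM, 0.5% DMSO), fixed and permeabilized monolayers were labelled with anti-p53 antibody and imaged; signal change in either direction was fitted relative to DMSO controls.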

AC50, active:
COc1ccc(OC(F)(F)F)cc1CN[C@H]1CCCN[C@H]1c1ccccc1 24.3 µM, Oc1ccc(O)cc1 91.9 µM, CN(C)C(=O)NC1(c2ccccc2)CCN(CC[C@@]2(c3ccc(F)c(F)c3)CN(C(=O)c3ccccc3)CCO2)CC1 97.7 µM, CN(C)C(=O)NC1(c2ccccc2)CCN(CCC[C@]2(c3ccc(Cl)c(Cl)c3)CCCN(C(=O)c3ccccc3)C2)CC1 10.3 µM, NCCOCCOCCN 7.09 µM, CCc1nc(N)nc(N)c1-c1ccc(Cl)cc1 3.77 µM, Nc1nc(Cl)nc2c1ncn2[C@H]1C[C@H](O)[C@@H](CO)O1 0.038 µM, CCCCC(CC)COP(=O)(OCC(CC)CCCC)OCC(CC)CCCC (configuration not stated) 42.5 µM

outcome, inactive:
CC(C)(O)c1ccc(CNC(=O)c2cccnc2Oc2ccc(F)cc2)cc1, CN(C)CCCN(C)CCCN(C)C, Cc1cc(SC2=C(O)C[C@@](CCc3ccc(N)cc3)(C(C)C)OC2=O)c(C(C)(C)C)cc1CO, CCCCc1nc2cccnc2n1Cc1ccc(-c2ccccc2-c2nnn[nH]2)cc1, OCC(CO)n1cnc(-c2ccc(F)cc2)c1-c1ccnc(Oc2ccccc2)n1, c1ccc2occc2c1, CCCCC(CC)COC(=O)CCCCCCCC(=O)OCC(CC)CCCC (configuration not stated), CC(C)(C)c1ccccc1, COC(=O)CCC(=O)OC, COC(=O)CCCC(=O)OC, O=C(O)c1[nH]n(-c2ccc(S(=O)(=O)O)cc2)c(=O)c1N=Nc1ccc(S(=O)(=O)O)cc1

Test: APR_HepG2_MitoMass_72hr: Apredica 72-hour HepG2 Assay for Mitochondrial Mass (AID 2282924);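 also: MitoTracker Red CMXRos stain intensity per cell imaged as mitochondrial mass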
Settings: high-content imaging, actives raise or lower the signal
Outline: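 Readout is imaged MitoTracker Red (250 nM, 30 min, pre-fixation) signal, fitted bidirectionally against DMSO baseline. Human HepG2 liver cells received compound 0.39–200 uM in duplicate for 72 hr, final DMSO 0.5%.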

outcome, inactive:
O=C1c2c(O)cccc2Cc2cccc(O)c21, CCCCCCCC(=O)OC, CCc1cc(C2=C(C(=O)O)N(c3ccccc3C(F)(F)F)S(=O)(=O)c3ccccc32)cc2c1OCO2, OCC(O)CO, S=c1[nH]c2ccccc2s1, CCCCCCCCCC[N+](C)(C)[O-], CN(C)CCCN1c2ccccc2Sc2ccc(Cl)cc21, CO[C@@H]1COCC[C@@H]1N[C@@H]1CC[C@@](C(=O)N2CCc3ncc(C(F)(F)F)cc3C2)(C(C)C)C1, CN(C)C(=O)NC1(c2ccccc2)CCN(CC[C@@]2(c3ccc(F)c(F)c3)CN(C(=O)c3ccccc3)CCO2)CC1, CN(C)C(=O)NC1(c2ccccc2)CCN(CCC[C@]2(c3ccc(Cl)c(Cl)c3)CCCN(C(=O)c3ccccc3)C2)CC1, CCc1nc(N)nc(N)c1-c1ccc(Cl)cc1, CC(C)(O)c1ccc(CNC(=O)c2cccnc2Oc2ccc(F)cc2)cc1, Nc1nc(Cl)nc2c1ncn2[C@H]1C[C@H](O)[C@@H](CO)O1, CN(C)CCCN(C)CCCN(C)C, Cc1cc(SC2=C(O)C[C@@](CCc3ccc(N)cc3)(C(C)C)OC2=O)c(C(C)(C)C)cc1CO, OCC(CO)n1cnc(-c2ccc(F)cc2)c1-c1ccnc(Oc2ccccc2)n1, CCCCC(CC)COC(=O)CCCCCCCC(=O)OCC(CC)CCCC (configuration not stated), CC(C)(C)c1ccccc1, COC(=O)CCC(=O)OC, CCCCC(CC)COP(=O)(OCC(CC)CCCC)OCC(CC)CCCC (configuration not stated), COC(=O)CCCC(=O)OC, O=C(O)c1[nH]n(-c2ccc(S(=O)(=O)O)cc2)c(=O)c1N=Nc1ccc(S(=O)(=O)O)cc1

AC50, active:
COc1ccc(C(=O)Nc2nc3ccccc3c(NCc3ccccc3)c2C#N)cc1 5.59 µM, CS(=O)(=O)c1ccc([C@@H](C[C@H]2CCC(=O)C2)C(=O)Nc2cnccn2)cc1Cl 43.7 µM, COc1ccc(OC(F)(F)F)cc1CN[C@H]1CCCN[C@H]1c1ccccc1 62.3 µM, Oc1ccc(O)cc1 46.3 µM, NCCOCCOCCN 84.5 µM, CCCCc1nc2cccnc2n1Cc1ccc(-c2ccccc2-c2nnn[nH]2)cc1 118 µM, c1ccc2occc2c1 100 µM

Test: APR_HepG2_NuclearSize_72hr: Apredica 72-hour HepG2 Assay for Nuclear Size (AID 2282925)
Settings: high-content imaging, actives raise or lower the signal
Outline: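 Nuclear size was read by high-content imaging of Hoechst 33342 stain after formaldehyde fixation. Compounds ran 72 h on HepG2 at 0.39 to 200 uM, with final DMSO 0.5% v/v. Curves fitted both directions relative to DMSO control.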

outcome, inactive:
O=C1c2c(O)cccc2Cc2cccc(O)c21, CCCCCCCC(=O)OC, CCc1cc(C2=C(C(=O)O)N(c3ccccc3C(F)(F)F)S(=O)(=O)c3ccccc32)cc2c1OCO2, OCC(O)CO, S=c1[nH]c2ccccc2s1, CCCCCCCCCC[N+](C)(C)[O-], CN(C)CCCN1c2ccccc2Sc2ccc(Cl)cc21, CO[C@@H]1COCC[C@@H]1N[C@@H]1CC[C@@](C(=O)N2CCc3ncc(C(F)(F)F)cc3C2)(C(C)C)C1, CS(=O)(=O)c1ccc([C@@H](C[C@H]2CCC(=O)C2)C(=O)Nc2cnccn2)cc1Cl, COc1ccc(OC(F)(F)F)cc1CN[C@H]1CCCN[C@H]1c1ccccc1, CN(C)C(=O)NC1(c2ccccc2)CCN(CC[C@@]2(c3ccc(F)c(F)c3)CN(C(=O)c3ccccc3)CCO2)CC1, CN(C)C(=O)NC1(c2ccccc2)CCN(CCC[C@]2(c3ccc(Cl)c(Cl)c3)CCCN(C(=O)c3ccccc3)C2)CC1, CCc1nc(N)nc(N)c1-c1ccc(Cl)cc1, CC(C)(O)c1ccc(CNC(=O)c2cccnc2Oc2ccc(F)cc2)cc1, Nc1nc(Cl)nc2c1ncn2[C@H]1C[C@H](O)[C@@H](CO)O1, CN(C)CCCN(C)CCCN(C)C, Cc1cc(SC2=C(O)C[C@@](CCc3ccc(N)cc3)(C(C)C)OC2=O)c(C(C)(C)C)cc1CO, CCCCc1nc2cccnc2n1Cc1ccc(-c2ccccc2-c2nnn[nH]2)cc1, OCC(CO)n1cnc(-c2ccc(F)cc2)c1-c1ccnc(Oc2ccccc2)n1, c1ccc2occc2c1, CCCCC(CC)COC(=O)CCCCCCCC(=O)OCC(CC)CCCC (configuration not stated), CC(C)(C)c1ccccc1, COC(=O)CCC(=O)OC, CCCCC(CC)COP(=O)(OCC(CC)CCCC)OCC(CC)CCCC (configuration not stated), COC(=O)CCCC(=O)OC, O=C(O)c1[nH]n(-c2ccc(S(=O)(=O)O)cc2)c(=O)c1N=Nc1ccc(S(=O)(=O)O)cc1

AC50, active:
COc1ccc(C(=O)Nc2nc3ccccc3c(NCc3ccccc3)c2C#N)cc1 113 µM, Oc1ccc(O)cc1 67.8 µM, NCCOCCOCCN 3.84 µM
